According to PubChem BioAssay AID1986 (Sanford-Burnham Center for Chemical Genomics, 2009):
Among all 290,000 compounds or so, about 890 (0.31%) were called active. Cut-off read from the data, not from the text of the source: active = inhibition mostly above about 52% (no sharp cut-off); inactive = mostly below about 76%. Only a selection was taken, and actives are over-represented in it overall.

Experiment: cell-free HIV fusion peptide-binding blockers – biochemical, uHTS, fluorescence dequenching, primary screen (AID 1986)
Conditions: 30 min, stronger effect = higher value
[1] = measured here: repeat confirmation average inhibition, at 18.6 µM

Row | SMILES | inhibition (at 20 µM) | inhibition [1] [%]
1 | CN(CCc1ccccn1)C1CCCN(S(=O)(=O)c2ccc(F)c(Cl)c2)C1 (configuration not stated) | -0.2% (inactive) | 
2 | O=[N+]([O-])c1cccc(-c2noc(-c3ccco3)n2)c1 | -2.4% (inactive) | 
3 | CC(=O)Nc1ccc(/C=N/Nc2ccc(C(=O)c3c(C)cc4ccccn34)cc2[N+](=O)[O-])cc1 | -5.5% (inactive) | 
4 | COc1ccc(Cl)cc1N=Cc1c(O)c2ccccc2oc1=O | 0.2% (inactive) | 
5 | CSc1nc2ccccc2n1CC(=O)Nc1ccc(C)c(C)c1 | 0.9% (inactive) | 
6 | Cc1c(OCC(=O)OC(C)(C)C)ccc2c3c(c(=O)oc12)CCC3 | 1.6% (inactive) | 
7 | COc1ccc(C2CC(=O)c3cnc(NC(=O)c4cccc(OC)c4)nc3C2)cc1 (configuration not stated) | 5.8% (inactive) | 
8 | O=C1/C(=C/c2ccco2)SC(=S)N1C1CCS(=O)(=O)C1 (configuration not stated) | 39.9% (inactive) | 
9 | CCNc1ccc(Br)cc(C(=O)/C=C/c2ccc(Cl)cc2Cl)c1=O | 63.3% (inactive) | 13.7
10 | O=C(OCc1ccccc1)c1cnc(Cl)c(Cl)c1 | -1.7% (inactive) | 
11 | O=C(NCCCCc1ccccc1)C1CCCC1 | -0.4% (inactive) | 
12 | O=c1c(/C=N/Nc2ccccc2)c(Sc2nnnn2-c2ccccc2)nc2ccccn12 | 96.2% (active) | 
13 | CC1(C)OC(=O)C(=Cc2ccc(-c3ccc(Cl)c(C(=O)O)c3)o2)C(=O)O1 | 36.9% (inactive) | 
14 | O=[N+]([O-])c1ccc(S(=O)(=O)Nc2nc3ccccc3nc2Nc2ccccc2)cc1 | 1% (inactive) | 
15 | O=C(Nc1ccn(Cc2ccccc2F)n1)c1ccc(COc2ccc(Br)cc2)cc1 | -0.1% (inactive) | 
16 | CC1=CC(=C(C#N)c2nc3ccccc3s2)C=C(C)N1c1ccc(F)cc1 | 66.4% (active) | 
17 | Cc1ccccc1C(=NC(=O)c1ccccc1)c1ccccc1 | 0.6% (inactive) | 
18 | CC(/C=C1\SC(=S)N(NC(=O)c2ccc(C)cc2)C1=O)=C\c1ccccc1 | 6.4% (inactive) | 
19 | NS(=O)(=O)c1ccc(-c2ccc(C=C3C(=O)c4ccccc4C3=O)o2)cc1 | 1.7% (inactive) | 
20 | c1ccc(CCn2nnnc2CN2CCc3ccccc32)cc1 | 1.1% (inactive) | 
21 | COc1cc(/C=C2/C(=N)N3C(=NC2=O)SN=C3S(C)(=O)=O)ccc1OS(=O)(=O)c1ccc(C)cc1 | 72.4% (active) | 
22 | O=C1CCC/C(=N/NC(=O)c2sc3ccccc3c2Cl)C1 | 81.5% (inactive) | 39.7
23 | Cc1cc2nc(/C(C#N)=C\c3ccc(-c4ccccc4C(=O)O)o3)[nH]c2cc1C | 135% (inactive) | 
24 | CCN1CCN(c2c(/C=C3\SC(=S)N(Cc4ccco4)C3=O)c(C)c(C#N)c(=O)n2C)CC1 | 89.4% (active) | 167

Row | SMILES | inhibition (at 20 µM) | inhibition [1] [%]
25 | COc1cc(OC)c(/C=N/n2c(C)nnc2C)c(OC)c1 | -1.2% (inactive) | 
26 | COCCN(C(=O)Nc1ccc(OC)cc1OC)C1CCN(C(C)C)CC1 | -0.7% (inactive) | 
27 | CC(C)n1cc(C(=O)c2ccccc2O)cc(C#N)c1=O | -0.9% (inactive) | 
28 | O=C(Nc1nnc(C2CC2)s1)C1CC(=O)N(c2ccc3c(c2)OCCO3)C1 (configuration not stated) | 16.4% (inactive) | 
29 | O=C(COC(=O)c1cc[n+]([O-])cc1)Nc1ccc(SC(F)F)cc1 | 2.4% (inactive) | 
30 | CC(=O)C1=C(c2ccccc2)NC(=O)NC1c1cccs1 (configuration not stated) | 0.1% (inactive) | 
31 | Cc1ccc(C2C3CSCC=C3C(C#N)=C(N)C2(C#N)C#N)cc1 (configuration not stated) | 22.2% (inactive) | 
32 | COc1ccc(NC(=O)c2ccccc2OCc2c(C)noc2C)cc1OC | 2.3% (inactive) | 
33 | Cc1ccc(CN(C(=O)c2ccccc2[N+](=O)[O-])C2CCS(=O)(=O)C2)o1 (configuration not stated) | 0.4% (inactive) | 
34 | O=C1OC(c2ccc(F)cc2)=C/C1=C\c1ccc([N+](=O)[O-])o1 | 77.6% (active) | 
35 | O/C(=C\c1nc2ccccc2[nH]1)c1cccs1 | 14.3% (inactive) | 
36 | Cc1cc(C)c2c(c1)NC(c1cc3c(cc1Br)OCO3)C1CC=CC21 (configuration not stated) | 7.4% (inactive) | 
37 | CCOC(=O)C1=C(N)n2c(s/c(=C\c3cccs3)c2=O)=C(C(=O)OCC)C1c1cccs1 (configuration not stated) | 3.8% (inactive) | 
38 | O=S(=O)(Cc1ccccc1)NCC1CCCO1 (configuration not stated) | -2.7% (inactive) | 
39 | O=C1N=C(N2CCN(c3ccccc3)CC2)S/C1=C/c1ccco1 | -1.8% (inactive) | 
40 | Oc1ccc(Cl)cc1N=Nc1ccccc1 | -2.6% (inactive) | 
41 | CCN(CC)S(=O)(=O)c1ccc(C(=O)OCCN2C(=O)c3cccc4c(N5CCOCC5)ccc(c34)C2=O)cc1 | 150% (inactive) | 
42 | Cc1c(N=C2N=C(NC(=O)c3cccs3)c3ccccc32)c(=O)n(-c2ccccc2)n1C | 75.3% (active) | 
43 | O=C(NC1CC1)C1CCN(C2CCN(C(=O)c3c(F)cccc3Cl)CC2)CC1 | 3.8% (inactive) | 
44 | COC(=O)Nc1nnc(-c2ccccc2Cl)s1 | -1.6% (inactive) | 
45 | Cc1c(N=C2N=C(NC(=O)c3ccc(F)cc3)c3ccccc32)c(=O)n(-c2ccccc2)n1C | 74.4% (active) | 
46 | CN(C)/C=c1\sc2c(C#N)cc(C(=O)c3ccc(Br)cc3)n2c1=O | 3.8% (inactive) | 
47 | O=C(CCc1nc2ccccc2[nH]c1=O)N/N=C/c1ccccc1 | -0.5% (inactive) | 
48 | Oc1ccccc1N1CCN(C(=S)NCCc2ccccc2)CC1 | 9.4% (inactive) | 

Row | SMILES | inhibition (at 20 µM) | inhibition [1] [%]
49 | CCN(CC)C(=O)CSc1nc(O)c(Cc2ccc(OC)cc2)c(=O)[nH]1 | 0.3% (inactive) | 
50 | Cc1ccc(NC(=O)/C=C/c2ccco2)nc1 | 56.5% (active) | 
51 | COc1ccc(/C=C/c2cccc[n+]2C)c(O)c1 | 2.7% (inactive) | 
52 | CSCC[C@H](NC(=O)N1CCn2c1nc1ccccc12)C(=O)N1CCCCC1 | 1.5% (inactive) | 
53 | CC(=O)c1sc(NS(=O)(=O)c2ccc(C)cc2)nc1-c1ccccc1 | 19.8% (inactive) | 
54 | S=c1[nH]nc(-c2ccco2)n1/N=C/C=C/c1ccccc1 | 3.2% (inactive) | 
55 | O=C(Nc1cccc(Cl)c1)c1cc(N=Nc2ccc([N+](=O)[O-])cc2Cl)ccc1O | 52.8% (active) | 
56 | CC1C/C(=C/c2ccncc2)C(=O)/C(=C/c2ccncc2)C1 (configuration not stated) | 1.9% (inactive) | 
57 | O=C(NCc1ccco1)C12CN(Cc3ccccc3)CC1C(c1cccc([N+](=O)[O-])c1)=NO2 (configuration not stated) | 0.7% (inactive) | 
58 | Cc1cc2ccccn2c1C(=O)c1ccc(N/N=C/c2ccc(C(=O)O)cc2)c([N+](=O)[O-])c1 | 52.9% (active) | 
59 | O=C(Nc1nc(-c2ccccc2)cs1)c1ccccc1NS(=O)(=O)c1ccc(F)cc1 | 71.5% (active) | 
60 | CCCN1C(=O)/C(=C/c2ccco2)SC1=Nc1ccc(OC)cc1 | 13.2% (inactive) | 
61 | COc1ccc(NC(=O)c2cc(Br)ccc2Cl)c([N+](=O)[O-])c1 | -0.4% (inactive) | 
62 | CCOc1cc(/C=C2/C(=O)NN(c3cccc(Cl)c3)C2=O)ccc1O | 31.4% (inactive) | 
63 | Oc1ccccc1N=Cc1c(O)ccc2ccccc12 | 67.4% (active) | 
64 | COc1cccc(/C=N/n2c(C3CCCCC3)n[nH]c2=S)c1 | 0.5% (inactive) | 
65 | CCc1oc2ccccc2c1C(=O)c1cc(Br)c(O)c(Br)c1 | 57.5% (active) | 71.4
66 | CCN1C(=O)/C(=C\N2CCCc3ccccc32)SC1=S | 3.7% (inactive) | 
67 | O=C(Nc1ccccc1)c1ccc(NCC2CCCO2)c(S(=O)(=O)N2CCOCC2)c1 (configuration not stated) | -0.2% (inactive) | 
68 | COc1ccc(N=Nc2n(C)c3ccccc3[n+]2C)cc1 | 79.3% (active) | 
69 | O=C(Nc1ccccc1C(=O)O)c1cccc(N2C(=O)c3ccccc3C2=O)c1 | 2.5% (inactive) | 
70 | N#Cc1cccc(NC(=O)CSc2ccc3c4c(cccc24)C(=O)c2ccccc2-3)c1 | 74.2% (active) | 
71 | Cc1nc(C2COc3ccccc3O2)sc1C(=O)O (configuration not stated) | 1.6% (inactive) | 
72 | N#CC1=C(N)n2c(s/c(=C\c3ccco3)c2=O)=C(C#N)C1c1ccco1 (configuration not stated) | 26% (inactive) | 

Row | SMILES | inhibition (at 20 µM) | inhibition [1] [%]
73 | COC(=O)Cn1c(=NC(=O)c2ccc(S(=O)(=O)N3CCc4ccccc4C3)cc2)sc2cc(OC)ccc21 | -1.3% (inactive) | 
74 | Cc1c(Cl)c(C(=O)NC2C3CC4CC(C3)CC2C4)nn1C (configuration not stated) | -1.2% (inactive) | 
75 | CC1(C)C(=O)OC(c2cccs2)C(C)(C)C1=O (configuration not stated) | 0.5% (inactive) | 
76 | CN(C)c1ccc(/C=C2\CCC/C(=C\c3ccccc3)C2=O)cc1 | 80.8% (active) | 70.4
77 | Cc1cc(C)c2c(c1)NC(C(=O)O)C1CC=CC21 (configuration not stated) | 60.2% (active) | 
78 | CCCC1(c2ccccc2)NC(=O)N(CC(=O)Nc2cc(OC)cc(OC)c2)C1=O (configuration not stated) | 0.8% (inactive) | 
79 | CCN(CC)C(=O)Cn1c(C)c(/C=C/c2cc[n+](C)cc2)c2ccccc21 | 115% (active) | 54.5
80 | Cc1oncc1C(=O)NC1CCCCC1 | 0.8% (inactive) | 
81 | O=C(O)CCCCCN1C(=O)/C(=C\c2ccc(-c3ccc(Cl)cc3)o2)SC1=S | 82.2% (active) | 
82 | O=C(CSc1nnc(-c2ccccc2F)o1)NC1CCCCC1 | -0.3% (inactive) | 
83 | Cc1c(OC(C)C(=O)NCCCN2CCCC2=O)ccc2c3c(c(=O)oc12)CCCC3 (configuration not stated) | -2.1% (inactive) | 
84 | Cc1c(Cc2ccccc2)sc(NC(=O)/C=C/c2cccc3ccccc23)c1C(N)=O | 3.6% (inactive) | 
85 | O=C(Cc1ccc(Cl)cc1)Nc1cc(S(=O)(=O)N2CCOCC2)ccc1N1CCCC1 | 1.2% (inactive) | 
86 | CCOC(=O)c1c(-c2ccc(C)cc2)csc1NC(=O)/C(C#N)=C/c1ccc(O)c(OC)c1 | 95% (inactive) | 7.7
87 | COc1ccc(C(=O)C2CCCN(C(=O)c3csc(C(C)=O)c3)C2)c(C)c1 (configuration not stated) | 1.4% (inactive) | 
88 | CC(/C=C1\SC(=S)N(NS(=O)(=O)c2ccccc2)C1=O)=C\c1ccccc1 | 40.6% (inactive) | 
89 | CCOC(=O)C1Nc2ccc(C(=O)O)cc2C2C=CCC12 (configuration not stated) | 38% (inactive) | 
90 | COc1ccc(/C=c2\s/c(=C/C(=O)c3ccc(C)cc3)[nH]c2=O)c(OC)c1 | 47.8% (inactive) | 
91 | Cc1cccc(NC(=O)CN2C(=O)CCS(=O)(=O)c3ccccc32)c1C | 0% (inactive) | 
92 | CCC(C)(C)NC(=O)CN(C(=O)C(=O)Nc1ccc2c(c1)OCCO2)N1CCOCC1 | 1.2% (inactive) | 
93 | CCOc1ccc(/C=C2\N=C(c3cccs3)OC2=O)cc1OC | 6.4% (inactive) | 
94 | COc1cc(/C=C2/C(=N)N3N=C(CC(=O)N4CCOCC4)SC3=NC2=O)ccc1OC(C)c1ccccc1 (configuration not stated) | 36% (inactive) | 
95 | C(=N\Nc1nc(N2CCCC2)nc(N2CCCC2)n1)/c1ccncc1 | -0.1% (inactive) | 
